# Pf growth 96h: Primary qHTS for delayed death inhibitors of the malarial parasite plastid, 96 hour incubation | P. falciparum luciferase reporter growth, 96 h | Potency, µM (top dose mostly 28.7 µM), without a hit: at the top dose activity change, negative = inhibition, actives largely listed as inhibitors | 6.9% of 320,000 active | AID 504834, 2011; further: potency means the concentration at half of the fitted maximal effect; on the % scale 0 is the no-effect control and ±100 the full control effect
#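 P. falciparum expressing integrated firefly luciferase, in erythrocytes at 2% hematocrit, 0.05% parasitemia, incubated with compounds 96 h at 37 C, 5% CO2. Growth inhibition read as loss of luminescence; two-generation exposure targets delayed-death apicoplast inhibitors.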
# Pf growth 48h: Primary qHTS for delayed death inhibitors of the malarial parasite plastid, 48 hour incubation. P. falciparum luciferase growth in erythrocytes, 48 h. Potency, µM (doses to about 28.7 µM), for inactives: at the top dose activity change, negative = inhibition, usual class: inhibitors. 5.9% of 310,000 active. AID 504832, 2011; further: potency means the concentration at half of the fitted maximal effect; on the % scale 0 is the no-effect control and ±100 the full control effect
#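 Erythrocytes infected with P. falciparum carrying an integrated firefly luciferase reporter (2% hematocrit, 0.1% parasitemia final) were exposed to compounds in RPMI 1640 with 0.5% Albumax at 37 C, 5% CO2. Growth inhibition was scored as reduced luminescence.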
# Cycloheximide cs: Cycloheximide Counterscreen for Small Molecule Inhibitors of Shiga Toxin. cell reporter, cycloheximide protein synthesis inhibition counterscreen. max response, %. 12% of 300,000 active. AID 2314, 2010; in the data active means max response mostly above about 13%, no sharp cut-off; inactive means mostly below about 14%; further: read at 38.3 µM for the half of the compounds with a filed dose; 0% is about no effect
# Shiga inhibitor: A qHTS for Small Molecule Inhibitors of Shiga Toxin; Vero cells, Shiga toxin protein synthesis inhibition reporter; 9.2% of 290,000 active; AID 2315, 2010; inhibition, % at 38.7 µM; in the data active means inhibition mostly above about 28%, no sharp cut-off; inactive means mostly below about 43%; further: 0% is about no effect
# HCV inh: qHTS Assay for Inhibitors of Hepatitis C Virus (HCV) | Huh7.5.1 HCVcc-Cre infection, luciferase reporter, 44 h | Potency, µM (highest dose often 41.8 µM), inactives show top-dose activity change, negative = inhibition, usual class: inhibitors | 3.4% of 340,000 active; further: potency means the concentration at half of the fitted maximal effect; on the % scale 0 is the no-effect control and ±100 the full control effect
#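 Cells (1,000/well) were plated 4 h before compound, then infected with HCVcc-Cre virus (~0.5 moi). After 44 h further culture, infection was read as luciferase luminescence following a 15 min substrate incubation at room temperature.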
# HCMV inh: qHTS Assay for inhibitors of the human cytomegalovirus (HCMV); HFF cells, HCMV-luciferase reporter, 72 h; hits give low values; activity change, negative = inhibition, % at 57.5 µM; AID 1259415, 2018; 4.5% of 410,000 active; in the data active means activity change below about -60%; inconclusive means no clear call, values can overlap the other calls; inactive means above about -39%; further: on the % scale 0 is the no-effect control and ±100 the full control effect
#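 Luciferase read-out from HCMV-luciferase-infected HFFs (MOI 1 PFU/cell) 72 h post infection at 37C; compounds added after 16 h cell attachment; activity normalized between buffer-only basal and Salinomycin (10uM) inhibitor controls.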
# Active calls of the source: *; i = inactive; ? = inconclusive; / = not tested or not shown; + = active, no number; [ ] = dose if it differs, or a comment. Hits are enriched below; roughly 21% of the tested compounds scored in any of these assays. Unless noted, the call rests on the fitted dose curve; in most records, active means well fitted inhibition curve with a large enough effect; inconclusive means small, poorly fitted or top-dose-only effect, or another doubt; inactive means no such curve, though single readings can be large or run the other way.
SMILES,Pf growth 96h,Pf growth 48h,Cycloheximide cs,Shiga inhibitor,HCV inh,HCMV inh
Cc1cc(C)c(C)c(S(=O)(=O)N2CCC(C(=O)N3CCCC3)CC2)c1C,12µM*,12µM*,/,/,12%,?
Cc1ccc(S(=O)(=O)N2CCN(c3nc(C)c4c(c3C#N)CC(C)(C)OC4)CC2)cc1,-22%,6.6µM*,-4,-22,8%,-24
Cc1ccc(-c2nnc(N(C)C(=O)c3cccnc3)s2)cc1,?,76%,34*,77,20%,44
COc1ccc(Cc2nn3c(-c4ccccc4OC)nnc3s2)cc1,?,9.3µM*,-2,-2,5%,58
COCC(C)NC(=O)C1=CC(c2ccc3c(c2)OCO3)=NS(=O)(=O)N1C (stereo not drawn),/,/,/,/,/,10
Cc1ccc(CC(=O)Nc2cccc([N+](=O)[O-])c2)cc1,68%,37%,-2,32,4%,-10
O=C(Cn1nc(C(F)(F)F)c2c1CCCC2)NCCN1CCOCC1,15µM*,12µM*,-1,-7,24%,10
COc1ccc(S(=O)(=O)Nc2cccc3cccnc23)c([N+](=O)[O-])c1,/,/,31,-7,/,/
COc1ccc(NC(=O)Cn2ccn(Cc3ccccc3)c(=O)c2=O)cc1Cl,/,/,/,/,/,-37
CCOC(=O)c1sc(=NC(=O)CCSc2ccccc2)n(C)c1C,38%,30%,17*,17,-7%,-20
Cc1ccc(S(=O)(=O)c2nc(-c3ccccc3)oc2N2CCCCCC2)cc1,/,/,/,/,/,-8
Nc1cccc(Oc2ccc3c(c2)C(=O)NC3=O)c1,56%,22%,-3,/,-16%,69
C#CCOCCOCCOCCNc1nc(N2CCN(C(=O)[C@H](CCCN=C(N)N)n3cc(C(N)[C@@H](C)CC)nn3)CC2)nc(N2CCN(C(=O)[C@H](CCC(=O)O)n3cc([C@@H](N)CO)nn3)CC2)n1 (stereo partly drawn),/,/,/,/,47%,11
O=C(COc1ccc(C(=O)c2ccccc2)cc1)Nc1ncccc1O,/,/,/,/,-7%,-4
O=C(c1ccc(Br)cc1)c1cc([N+](=O)[O-])ccc1N1CCCCC1,?,?,-2,-18,?,-91*
CN(C)c1ccc(C(=S)NCc2ccco2)cc1,25%,168%,85*,+,3%,72
CCOC(=O)N1CCN(C(=O)C2CCCN(c3nc4ccc(OCC)cc4s3)C2)CC1 (stereo not drawn),-15%,?,13,30*,?,4
COc1ccc(CC(=O)N(Cc2ccccc2)c2cccc(C)c2)cc1OC,10µM*,?,-1,-12,/,?
O=C(NCCN1CCN(C(=O)c2ccc(F)cc2)CC1)c1ccc(F)cc1,12µM*,4%,-3,-6,45%,31
CC(=O)c1ccccc1OCCOCCOCCOc1ccccc1C(C)=O,?,-5%,-1,-10,?,6
FC(F)(F)c1ccc(NC(=S)NC2CCCCC2)cc1,?,?,44*,82*,?,-40
O=C(CCC1CCCCC1)Nc1cc(Cl)ccc1N1CCOCC1,?,?,/,/,?,-21
O=c1c2cc3c(cc2n(Cc2cccc(F)c2)c(=O)n1Cc1nc(-c2ccccc2)no1)OCO3,/,/,/,/,/,-1
O=C(NCc1ccccc1)C(c1ccc(-c2ccccc2)cc1)n1c(=O)c(-c2cc3ccccc3[nH]2)nc2ccccc21 (stereo not drawn),/,/,/,/,/,43
COc1ccc(OC)c(-c2c3cc(O)c(=O)cc-3oc3cc(O)c(O)cc23)c1,32%,10µM*,-5,-3,-12%,/
SMILES,Pf growth 96h,Pf growth 48h,Cycloheximide cs,Shiga inhibitor,HCV inh,HCMV inh
O=C(NN=Cc1c(O)ccc2ccccc12)c1ccncc1,/,/,/,/,?,-100*
CCn1c(SCC(=O)Nc2cc(Cl)ccc2OC)nc2c([nH]c3ccccc32)c1=O,/,/,/,/,/,32
O=C(CNCc1ccccc1)Nc1ccc(Oc2ccccc2)cc1,37%,-8%,2,32,-22%,-30
Cc1ccc(N(CC(=O)N2CCN(c3cc(C)ccc3C)CC2)S(=O)(=O)c2c(C)nn(C)c2C)cc1,/,/,/,/,/,-72*
Cc1ccc(SC(=O)c2c([N+](=O)[O-])c(C)nn2C)cc1,-18%,-2%,12*,9,14%,55
CC1CCCN(c2ccc(C(=O)Nc3ccc4c(c3)OCO4)cc2[N+](=O)[O-])C1 (stereo not drawn),?,?,17*,-41,?,?
CCOc1ccccc1C(=O)NCC(=O)OCC(=O)N1CCCC1,/,/,/,/,4%,-21
Cc1cc(C)c(-n2nnnc2SCC(=O)c2cccs2)c(C)c1,-10%,-12%,24*,39*,-10%,-19
CCc1ccc(/C=N/NC(=O)c2ccccn2)cc1,-29%,0%,12,-4,-18%,-2
COc1cc(Nc2ncc3c(n2)CCN(Cc2cccc(C)c2)C3)cc(OC)c1,/,/,/,/,/,-9
N#Cc1c(Cl)nc(N/N=C/c2ccccc2)c(Cl)c1Cl,5.2µM*,7%,7,3,20%,-3
CCN(CC)S(=O)(=O)c1cc(NC(=O)CCCOc2ccc(C(C)=O)cc2)ccc1C,-11%,-28%,-2,-11,10µM*,14
Cc1ccc(/C(N)=N/OC(=O)Cc2cccc3ccccc23)cc1,-21%,-7%,-4,2,-2%,-15
CCC(=O)Nc1ccc(C(=O)Nc2ccc(OC)cc2[N+](=O)[O-])cc1,-26%,2%,1,26,-18%,-32
CN(C)c1ccc(C(CN)c2c[nH]c3ccccc23)cc1 (stereo not drawn),?,9.3µM*,10,21,?,57
C=C1CCN(c2ccc(C(=O)NCc3ccccc3)cc2[N+](=O)[O-])CC1,-15%,4%,-1,-2,-14%,-37
COc1ccc(S(=O)(=O)N2CCOCC2)cc1NC(=O)c1cc(C)oc1C,12µM*,?,/,/,11%,-25
Cc1cccc(C(=O)Nc2sc3c(c2C(=O)O)CCCC3)c1,-15%,58%,47*,93*,?,-6
CC1=C(C(=O)Nc2ccc(C)cc2Cl)C2(CCCCC2)OC1=O,/,/,/,/,/,2
CN(C)C(=S)SCC(=O)Nc1ccc(Cl)cc1Cl,17%,20%,24*,110*,-18%,?
Cc1ccnc(SCCn2c(N3CCC(C)CC3)nc3c2c(=O)n(C)c(=O)n3C)n1,/,/,/,/,-1%,-16
CC(=O)O[C@H]1[C@H]2O[C@]23[C@@H]2CC[C@@H]4C[C@@H](O)CC[C@]4(C)[C@H]2CC[C@]3(C)[C@H]1c1ccc(=O)oc1,/,/,-12,-15,/,/

# Screens (PubChem)
